In PubChem BioAssay (NCI) one finds growth data, which are given here for 16 compounds.

About 83,000 compounds went through this panel and 20% of them were active in at least one assay; those are over-represented in the sample as a whole.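 Assay: single dose, 48 h. Readout: percent growth (0 = no net growth; negative = cell death). Active: <10.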 Unmarked numbers belong to inactive results. Active and inactive are the calls of the source.

Some test systems named below: HCT-15 colon; HT29 colon; SNB-75 CNS; SNB-19 CNS; U251 CNS; PC-3 prostate; SK-MEL-5 melanoma; UACC-62 melanoma; LOX IMVI melanoma; SK-MEL-28 melanoma.
What all share (assay): NCI-60 one-dose screen, 48 h (100 = growth as untreated, 0 = no growth, -100 = all killed)
Common to all, as to conditions: 10 µM unless noted

As to `C#Cc1cccc(Nc2ncnc3ccc(NC(=O)c4ccccc4)cc23)c1`, the growth in the test with HCT-15 colon was 65.3%; in the test with HT29 colon, 82.4%; in the test with SNB-75 CNS it was 67.2%; in the test on SNB-19 CNS it was 89.5%; with U251 CNS it was 85.4%; in the test on PC-3 prostate, 75.8%. Besides, the growth with SK-MEL-5 melanoma was 95.5%; in the test on UACC-62 melanoma, 95.2%; with LOX IMVI melanoma, 81.7%; with SK-MEL-28 melanoma, 93.9%.

With `COc1ccccc1N1CCN(CCCOc2ccc(C(=O)/C=C3/C(=O)Nc4ccccc43)cc2)CC1`, the growth in the test on HCT-15 colon is 74.7%; in the test on HT29 colon, 25.8%; with SNB-75 CNS, 85.1%; in the test on SNB-19 CNS, 84.6%; in the test with U251 CNS it was 64.1%; in the test with PC-3 prostate, 40.9%. Also, the growth in the test on SK-MEL-5 melanoma was -36.1% (active); with UACC-62 melanoma it was 56.1%; with LOX IMVI melanoma it was 55.5%; with SK-MEL-28 melanoma, 86.1%.

As for `CC(/C=C/c1ccccc1)=N/NC(=O)c1ccncc1`, the growth is 100% with HCT-15 colon; 108% with HT29 colon; 97.7% with SNB-75 CNS; 102% in the test on SNB-19 CNS; 98.3% in the test with U251 CNS; 92.5% in the test with PC-3 prostate. The growth with SK-MEL-5 melanoma was 100%; with UACC-62 melanoma, 94.1%; in the test on LOX IMVI melanoma, 99.5%; with SK-MEL-28 melanoma it was 118%.

Take `COc1ccc2nc3c(n2c1)C(=O)C(=O)c1ccccc1-3`: the growth was -60.2% (active) in the test on HCT-15 colon; 64% with HT29 colon; -54.4% (active) in the test on SNB-75 CNS; -30.9% (active) in the test on SNB-19 CNS; -59.4% (active) in the test on U251 CNS; 22.3% with PC-3 prostate. In addition, the growth was -99.5% (active) in the test on SK-MEL-5 melanoma, -91.1% (active) with UACC-62 melanoma, -68.4% (active) in the test on LOX IMVI melanoma and -83.2% (active) with SK-MEL-28 melanoma.

Regarding `Cc1ccc(C2=N[C@H]3CCC[C@@H]3N(c3ccccc3)C(C(Cl)Cl)=N2)cc1`, the growth was 99% with HCT-15 colon; 89.7% in the test with HT29 colon; 77% in the test with SNB-75 CNS; 113% with SNB-19 CNS; 112% with U251 CNS; 101% with PC-3 prostate. In addition, the growth with SK-MEL-5 melanoma is 104%; with UACC-62 melanoma it was 105%; with LOX IMVI melanoma it was 87.9%; with SK-MEL-28 melanoma, 101%.

As for `COc1cc(-c2csc(NC(=O)Nc3ccc(Cl)cc3)n2)cc(OC)c1OC`, the growth in the test with HCT-15 colon was 20.1%; in the test on HT29 colon, 36.1%; with SNB-75 CNS, 36.5%; with SNB-19 CNS, 24.3%; in the test with U251 CNS it was 25.4%; in the test with PC-3 prostate, 3.63% (active). The growth in the test with SK-MEL-5 melanoma was -37.8% (active); in the test with UACC-62 melanoma, -7.54% (active); in the test with LOX IMVI melanoma, 24.7%; in the test on SK-MEL-28 melanoma it was 41.1%.

For the compound `CCCCCCC/C=C/[C@H]1O[C@]23C(=O)C[C@@]4(C[C@@H](OC5OC(CO)C(O)C(O)C5O)C[C@@H]4[C@H]2C=C1C)OC3=O` (stereo not given in full), the growth with HCT-15 colon is -5.27% (active); in the test with HT29 colon, 0.865% (active); in the test with SNB-75 CNS, 70.6%; in the test on SNB-19 CNS it was 21.2%; in the test with U251 CNS, -2.96% (active); with PC-3 prostate, 21%. The growth is 8.74% (active) with SK-MEL-5 melanoma, 14.2% in the test with UACC-62 melanoma, -67.7% (active) in the test on LOX IMVI melanoma and -5.61% (active) in the test on SK-MEL-28 melanoma.

Take `Cc1cc(C)c(NC(=O)c2sc3nc4c(cc3c2N)CCCCCC4)c(C)c1`: the growth in the test with HCT-15 colon is 41.1%; in the test on HT29 colon it was 19%; with SNB-75 CNS it was 57.6%; with SNB-19 CNS, 49.1%; in the test on U251 CNS, 35.3%; in the test on PC-3 prostate, 47.9%. Besides, the growth with SK-MEL-5 melanoma was 57.1%; in the test on UACC-62 melanoma, 34.5%; with LOX IMVI melanoma, 58.7%; in the test with SK-MEL-28 melanoma, 75.2%.

Take `COc1ccc(Cl)c([N+](=O)[O-])c1`: the growth is 103% in the test with HCT-15 colon; 107% with HT29 colon; 98.2% in the test on SNB-75 CNS; 103% with SNB-19 CNS; 106% with U251 CNS; 105% with PC-3 prostate. Besides, the growth is 99.2% in the test on SK-MEL-5 melanoma, 97% in the test on UACC-62 melanoma, 97.2% in the test with LOX IMVI melanoma and 106% in the test on SK-MEL-28 melanoma.

Consider `O=C1CCC23OC(c4ccccc4N12)C(O)C(O)C3O` (stereo not given), for which the growth with HCT-15 colon was 109%; with HT29 colon, 91.6%; in the test with SNB-75 CNS, 113%; with SNB-19 CNS, 101%; in the test on U251 CNS it was 105%; in the test on PC-3 prostate it was 95.6%. For the same compound, the growth in the test on SK-MEL-5 melanoma was 111%; in the test on UACC-62 melanoma it was 98.5%; with LOX IMVI melanoma it was 100%; in the test with SK-MEL-28 melanoma, 118%.

Consider `Cn1nc(C(F)(F)F)c(-c2cc(C(F)(F)F)cc(C(F)(F)F)c2)c1-c1ccc(OCc2ccc(Cl)cc2)cc1O`, for which the growth with HCT-15 colon is 7.5% (active); in the test on HT29 colon it was 3.77% (active); in the test on SNB-75 CNS, 4.92% (active); in the test on SNB-19 CNS, 22.6%; in the test on U251 CNS, 6.17% (active); with PC-3 prostate, 10.7%. Besides, the growth with SK-MEL-5 melanoma was -36.6% (active); with UACC-62 melanoma it was 3.02% (active); in the test with LOX IMVI melanoma, 6.23% (active); with SK-MEL-28 melanoma, 28%.

For the compound `COc1cccc2c1-c1ccccc1C2=O`, the growth in the test with HCT-15 colon is 33.3%; in the test on HT29 colon it was 17.5%; with SNB-75 CNS, 18.1%; with SNB-19 CNS, 29%; with U251 CNS, 17.8%; in the test on PC-3 prostate, 28.1%. For the same compound, the growth in the test with SK-MEL-5 melanoma is 9.97% (active); with UACC-62 melanoma, 33.3%; in the test with LOX IMVI melanoma it was 40.3%; in the test on SK-MEL-28 melanoma, 47.9%.

For the compound `CCO/C=N/S(=O)(=O)c1cc2c(cc1Cl)NC=NS2(=O)=O`, the growth is 107% with HCT-15 colon; 97.4% in the test with HT29 colon; 106% in the test with SNB-75 CNS; 103% with SNB-19 CNS; 95.4% in the test with U251 CNS; 92.3% in the test with PC-3 prostate. Moreover, the growth in the test on SK-MEL-5 melanoma is 102%; in the test on UACC-62 melanoma, 104%; with LOX IMVI melanoma, 98.4%; in the test with SK-MEL-28 melanoma it was 120%.

In the case of `COC1=CC=CC2(OC)C3(O)CCCc4cccc(c43)N3C(=O)COC132` (stereo not given), the growth with HCT-15 colon is 103%; in the test on HT29 colon, 97.2%; in the test on SNB-75 CNS it was 84.2%; in the test on SNB-19 CNS it was 101%; in the test with U251 CNS, 97.3%; with PC-3 prostate, 95.4%. Moreover, the growth in the test with SK-MEL-5 melanoma is 104%; in the test with UACC-62 melanoma, 92%; in the test with LOX IMVI melanoma it was 97.7%; in the test with SK-MEL-28 melanoma, 111%.

Turning to `COC(=O)c1cncc(C(=O)Nc2ccc(-n3cnc4ccccc43)cc2)c1`, the growth in the test with HCT-15 colon is 100%; with HT29 colon, 96.5%; in the test with SNB-75 CNS, 117%; in the test on SNB-19 CNS, 99.1%; in the test on U251 CNS it was 91.4%; with PC-3 prostate it was 92.1%. The growth in the test with SK-MEL-5 melanoma is 93.9%; in the test with UACC-62 melanoma it was 93.4%; in the test on LOX IMVI melanoma, 96.4%; with SK-MEL-28 melanoma, 103%.

In the case of `CCCCn1c(=O)c(/C=C/C(=O)/C=C/c2cc3ccccc3n(CCCC)c2=O)cc2ccccc21`, the growth in the test on HCT-15 colon is 1.62% (active); in the test with HT29 colon, -88.9% (active); with SNB-75 CNS it was 48.8%; with SNB-19 CNS it was 16.2%; in the test with U251 CNS, -48.3% (active); in the test with PC-3 prostate, 1.47% (active). Further, the growth with SK-MEL-5 melanoma is -74.5% (active); with UACC-62 melanoma, -43.8% (active); in the test on LOX IMVI melanoma, -80.3% (active); in the test with SK-MEL-28 melanoma, -8.48% (active).
